From PubChem BioAssay (NCATS) come the findings set out here.

Molecules are shown by their SMILES. Records with an inconclusive call do not appear. Values without a mark were called inactive. Activity calls are given as the source filed them. The call rests on the fitted dose curve; in most records, active means well fitted curve in the direction sought with a large enough effect; inconclusive means small, poorly fitted or top-dose-only effect, or another doubt; inactive means no such curve, though single readings can be large; an effect the other way counts as inactive or inconclusive.

A short description of test [1]: Quantitative highthroughput screen to assess conditional lethalithy of NOMO1 cells grown in RPMI1640 with untreated serum (RPMI+s) (AID 1963876). Further: nearly all actives have a fitted effect of over 35% in size. Further: potency means the concentration at half of the fitted maximal effect.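 On viability: 100% = DMSO wells and 0% = empty wells without cells.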 In a few lines:
(§1)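 Each medium arm—HPLM with 10% dialyzed FBS, or RPMI1640 with 5 mM glucose and 10% untreated or dialyzed FBS—was screened against an 11-point, 3-fold compound titration for 48 h at 37 °C, with CellTiter-Glo luminescence as endpoint.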

Test [2] is described as follows: Quantitative highthroughput screen to assess conditional lethalithy of NOMO1 cells grown in RPMI1640 with dialyzed fetal bovine serum (RPMI+ds) (AID 1963877). Further: nearly all actives have a fitted effect of over 30% in size. Further: potency means the concentration at half of the fitted maximal effect.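 On viability: series mostly up to about 46 µM; 100% = DMSO control wells and 0% = empty wells.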 In a few lines: as §1
Test [3] can be described thus: Quantitative highthroughput screen to assess conditional lethalithy of NOMO1 cells grown in Human Plasma-Like Medium with dialyzed fetal bovine serum (HPLM+ds) (AID 1963878). Further: nearly all actives have a fitted effect of over 35% in size. Further: potency means the concentration at half of the fitted maximal effect.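 On viability: 100% = DMSO wells and 0% = empty wells on each plate.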 In a few lines:
as §1

Test [4] in a line: Quantitative highthroughput screen to assess conditional lethalithy of P12 Ichikawa cells grown in Human Plasma-Like Medium with dialyzed fetal bovine serum (HPLM+ds) (AID 1963879). Further: nearly all actives have a fitted effect of over 35% in size. Further: potency means the concentration at half of the fitted maximal effect. On viability: series mostly up to about 46 µM. Particulars: Potency: viability. In a few lines: as §1
Test [5] can be described thus: Quantitative highthroughput screen to assess conditional lethalithy of P12 Ichikawa cells grown in RPMI1640 with dialyzed fetal bovine serum (RPMI+ds) (AID 1963880). Further: nearly all actives have a fitted effect of over 35% in size. Further: potency means the concentration at half of the fitted maximal effect.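 On viability: 100% = DMSO wells and 0% = empty wells on each plate.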 Conditions: Potency: P12-Ichikawa viability. In a few lines: as §1
Test [6] is described as follows: Quantitative highthroughput screen to assess conditional lethalithy of P12 Ichikawa cells grown in RPMI1640 with untreated serum (RPMI+s) (AID 1963881). Further: nearly all actives have a fitted effect of over 35% in size. Further: potency means the concentration at half of the fitted maximal effect.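 On viability: series mostly up to about 46 µM; 100% = DMSO wells and 0% = empty wells without cells.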 Conditions: Potency: viability. In a few lines:
as §1

Test [7] can be described thus: Quantitative highthroughput screen to assess conditional lethalithy of SEM cells grown in Human Plasma-Like Medium with dialyzed fetal bovine serum (HPLM+ds) (AID 1963882). Further: nearly all actives have a fitted effect of over 35% in size. Further: potency means the concentration at half of the fitted maximal effect. On viability: series mostly up to about 46 µM. A digest of the protocol: as §1
Test [8] can be described thus: Quantitative highthroughput screen to assess conditional lethalithy of SEM cells grown in RPMI1640 with unreated serum (RPMI+s) (AID 1963883). Further: nearly all actives have a fitted effect of over 35% in size. Further: potency means the concentration at half of the fitted maximal effect.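 On viability: 100% = DMSO wells and 0% = empty wells without cells.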 A digest of the protocol: as §1
A short description of test [9]: Quantitative highthroughput screen to assess conditional lethalithy of SEM cells grown in RPMI1640 with dialyzed fetal bovine serum (RPMI+ds) (AID 1963884). Further: nearly all actives have a fitted effect of over 35% in size. Further: potency means the concentration at half of the fitted maximal effect.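 On viability: series mostly up to about 46 µM; 100% = DMSO control wells and 0% = empty wells without cells.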 A digest of the protocol:
as §1

Test [10] can be described thus: Cellular viability qHTS for adrenocortical cancer (ACC) cell line SW-13 (AID 1963989).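 Further: cells grown in serum-free medium with ITS supplement; on the % scale 0 is the no-effect control and ±100 the full control effect; nearly all actives have a fitted effect of over 65% in size.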 Conditions: SW-13 ACC cells viability, CellTiter-Glo, 48 h; activity (max response): active compounds read low. In a few lines: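 Viability was read as CellTiter-Glo luminescence after 48 h compound treatment (up to 46 uM final) of SW-13 cells grown serum-free; titration curves were fit with a four-parameter logistic model to give IC50 and efficacy.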
(In qHTS, concentration-response curves come from the screen itself.)

Test [11] in a line: Cellular viability qHTS for adrenocortical cancer (ACC) cell line NCI-H295R (AID 1963990). Further: nearly all actives have a fitted effect of over 60% in size. Further: potency means the concentration at half of the fitted maximal effect.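 On activity change, negative = viability loss: 0% = DMSO only wells and -100% = full killing with cytotoxic reference compound.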 A digest of the protocol:
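CellTiter-Glo ATP luminescence, read 48 h after compound addition, measured viability of NCI-H295R adrenocortical cells grown serum-free with ITS. Final concentrations spanned up to 46 uM. Data normalized to DMSO and doxorubicin, fitted for IC50 and maximal response.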

For `COc1ccc(-n2c(C)c([N+](=O)[O-])c3ccc(O)cc32)cc1`, the Potency result in test [1], in test [2], in test [3], in [4], in [5] and in [6] was “inactive” throughout. Besides, the Potency entry in [7], in [8] and in test [9] was “inactive” throughout. The activity (max response) in test [10] is 3.14%.
Regarding `Nc1cccc(S(=O)(=O)N2CCCN(S(=O)(=O)c3ccc4c(c3)OCCO4)CC2)c1`, the Potency result in test [1], in test [2], in test [3], in [4], in test [5] and in [6] was “inactive” throughout. In addition, the Potency result in test [7], in test [8] and in test [11] was “inactive” each time. In test [10], the activity (max response) is -19.9%.
Consider `Cc1ccc2c(c1)C(=O)[C@]1(O)CCN(c3ccccc3)C1=N2`, for which the Potency entry in test [1], in test [2], in test [3], in test [4], in [5] and in test [6] was “inactive” in each case. The Potency entry in test [7], in test [8], in [9] and in test [11] was “inactive” in each case.
`COc1ccc(CCC(=O)Nc2nc3ccc(Cl)cc3s2)cc1OC`: the Potency entry in test [1], in [2], in [3], in test [4], in [5] and in [6] was “inactive” in each case. Also, the Potency entry in [7] and in [8] was “inactive” throughout. Besides, in [10], the activity (max response) is -11.7%.
For the compound `C=C1C(=O)O[C@H]2[C@@H]1CCC(C)=CCC[C@@]1(C)O[C@@H]21`, the Potency in test [1] is 4690 nM (active); in [2], 5900 nM (active); in test [3], 2350 nM (active); in test [4] it was 2350 nM (active); in test [5] it was 2350 nM (active); in test [6], 2640 nM (active). The figures for the Potency in test [7] and in [9] were 1320 nM (active) and 1480 nM (active), respectively.
In the case of `COc1ccc(CC2=NN3C([C@@H](CCc4ccccc4)[C@@H](C)O)=NC(C)C3C(=O)N2)cc1OC` (some centres not stated), the Potency entry in test [1], in test [2], in test [3], in test [4], in test [5] and in test [6] was “inactive” throughout. The Potency entry in [7], in test [8], in [9] and in test [11] was “inactive” each time. Further, the activity (max response) in test [10] was 3.98%.
With `CC(C)[C@H](C(=O)Nc1ccc(C(=O)NO)cc1)c1ccccc1`, the Potency in [1] was 3320 nM (active); in test [2], 2640 nM (active); in test [3], 2640 nM (active); in [4] it was 2350 nM (active); in test [5], 2350 nM (active); in test [6], 2090 nM (active). Also, the Potency in [7] was 1480 nM (active); in test [8], 1660 nM (active); in [9] it was 1480 nM (active); in [11], 1260 nM (active).
Take `O=C(O)c1cccc(-c2noc(-c3ccccc3F)n2)c1`: the Potency entry in test [1], in [2], in [3], in test [4], in [5] and in [6] was “inactive” each time. The Potency entry in test [8], in [9] and in [11] was “inactive” each time.
As to `CC[C@@H]1C=C(C)C[C@H](C)C[C@H](OC)[C@H]2O[C@@](O)(C(=O)C(=O)N3CCCC[C@@H]3C(=O)O[C@H](C(C)=C[C@@H]3CC[C@H](Cl)[C@H](OC)C3)[C@H](C)[C@@H](O)CC1=O)[C@H](C)C[C@H]2OC`, the Potency entry in test [1], in [2], in test [3], in test [4], in test [5] and in test [6] was “inactive” each time. Moreover, the Potency result in [8] is “inactive”. In addition, in test [9], the Potency is 1480 nM (active).
For `CCCCCCCCCCCCCCCC(=O)OC[C@@H](NC(=O)C(Cl)Cl)[C@H](O)c1ccc([N+](=O)[O-])cc1`, the Potency entry in test [1], in test [2], in [3], in test [4], in [5] and in test [6] was “inactive” in each case. The Potency entry in test [8] and in test [9] was “inactive” each time.
`O=C(C=Cc1cccnc1)NCCCCC1CCN(C(=O)c2ccccc2)CC1`: the Potency in test [1] is 5.9 nM (active); in test [2], 3.3 nM (active); in test [3], 2.6 nM (active); in [4], 3 nM (active); in test [5], 5.3 nM (active); in test [6], 4.7 nM (active). In addition, the Potency is 2.6 nM (active) in [8] and 1.9 nM (active) in [9].
Regarding `CS(=O)(=O)c1ccc(Oc2cc(F)cc(C#N)c2)c2c1[C@H](O)C(F)(F)C2`, the Potency result in test [1], in test [2], in test [3], in [4], in [5] and in test [6] was “inactive” throughout. Also, the Potency result in test [11] is “inactive”. Besides, the activity (max response) in test [10] is 10.8%.
Turning to `CCNC(=O)[C@H]1O[C@@H](n2cnc3c(N)nc(NCCc4ccc(CCC(=O)O)cc4)nc32)[C@H](O)[C@H]1O`, the Potency result in [1], in test [2], in test [3], in test [4], in [5] and in [6] was “inactive” in each case. Besides, the Potency entry in test [7] and in test [9] was “inactive” in each case.
For `Nc1ccn(C[C@@H](CO)OCP(=O)(O)O)c(=O)n1`, the Potency entry in [1], in [2], in test [3], in test [4], in test [5] and in [6] was “inactive” in each case. Also, the Potency entry in test [7] and in [9] was “inactive” each time. Besides, the activity (max response) in test [10] is -11.5%. The activity change, negative = viability loss in test [11] was 1.71% [at 9.17 µM].
For the compound `N[C@@]1(C(=O)O)CS(=O)(=O)[C@H]2[C@H](C(=O)O)[C@H]21`, the Potency result in [1], in [2], in [3], in [4], in [5] and in test [6] was “inactive” throughout. Further, the Potency entry in test [11] was “inactive”. Besides, the activity (max response) in [10] is 10.9%.
In the case of `CC1(C)S[C@H]2[C@H](NC(=O)[C@@H](N)c3ccc(O)cc3)C(=O)N2[C@@H]1C(=O)O`, the Potency was 8330 nM (active) in [1]; 9350 nM (active) in [2]; 5260 nM (active) in [3]; 7430 nM (active) in test [4]; 5900 nM (active) in [5]; 8330 nM (active) in [6]. For the same compound, the Potency in test [7] is 16600 nM (active). In test [9], the Potency entry is “inactive”.
For the compound `CC=C1C2C=C(C)CC1(N)c1ccc(=O)[nH]c1C2` (configuration not stated), the Potency result in test [1], in test [2], in test [3], in test [4], in test [5] and in test [6] was “inactive” each time. Further, the Potency result in [8] and in [9] was “inactive” throughout.
Take `Cc1cc(-c2nnc3n2CCCCC3)c(C)n1-c1ccccc1`: the Potency result in test [1], in test [2], in test [3], in test [4], in [5] and in test [6] was “inactive” each time. Also, the Potency result in test [7] and in [9] was “inactive” each time.
As to `Cc1c(NC(=O)c2ccc(C(C)(C)C)cc2)cccc1-c1cn(C)c(=O)c(Nc2ccc(C(=O)N3CCOCC3)cc2)n1`, the Potency entry in test [1], in [2], in test [3], in test [4], in test [5] and in test [6] was “inactive” each time. Also, the Potency entry in test [8], in test [9] and in test [11] was “inactive” in each case. Also, the activity (max response) in [10] is -3.65%.
As for `CCOC(=O)C1=C[C@@H](OC(CC)CC)[C@H](NC(C)=O)[C@@H](N)C1`, the Potency result in test [1], in test [2], in test [3], in test [4], in [5] and in test [6] was “inactive” throughout. Also, the Potency result in [8] and in [9] was “inactive” throughout.
